Assay outcomes from PubChem.
PAX8 reporter = inhibitors of PAX8-driven TPO luciferase reporter, primary screen, RMG-I cells, single concentration; SteadyGlo, 24 h; inhibition, % at 12.6 µM; 1.2% of 360,000 active;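 active means mean replicate inhibition at least 60% with every replicate also reaching 60%; inconclusive means only one of the two criteria is met; inactive means mean below 60% and not all replicates reaching 60%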;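 further: luciferase light reporting Pax8 driven TPO promoter activity; plate controls were median of neutral control wells for no effect and mitoxantrone controls for full effect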
INS-1E GSIS act = GLuc luminescence reporter in INS-1E cells, primary screen for activators of glucose-dependent secretion of insulin. INS-1E GLuc reporter insulin secretion, 2-3 h. activation, % at 16.6 µM. 0.61% of 370,000 active;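 active means lowest replicate activation of at least 40%, so every replicate reaches that level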;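 further: 0% = median of neutral control wells and 100% = median of IBMX positive control wells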
C2C12 statin = suppressors of statin myotoxicity in C2C12 myotubes, primary screen, cell-based, single point, plate reader | rescue of ATP level, % at 7.49 µM | 0.78% of 330,000 active | C2C12 myotubes + simvastatin, ATP luminescence, 48 h; scaled: DMSO 0, geranylgeraniol control 100;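 active means mean ATP rescue above about 67%, or every replicate alone reaching that limit, limit read from the data, passing the limit was not always enough; inconclusive means no clear call, values can overlap the other calls; inactive means mean under the limit and some replicate under it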;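 further: myotubes were challenged with 10 µM simvastatin during compound exposure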
Env fusion inh = inhibitors of HIV-1 Env-driven cell-cell fusion, primary screen, HeLa-JRFL effector, CEM21 target cells, luciferase; inhibition, % at 12.3 µM; 1.1% of 360,000 active; AID 651610, 2012;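 active means mean replicate inhibition score of at least 50 and every replicate individually at or above 50; inconclusive means only one of the two criteria met; inactive means mean below 50 and not all replicates reaching 50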;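 further: 0% = plate neutral controls and 100% = maraviroc near 300 nM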
EWS-Fli block = EWS/Fli-driven NR0B1 reporter inhibitors, primary screen, A673 cells, NR0B1 luciferase, luminescence, MLPCN library; viability-normalised; inhibition, % at 12.6 µM; 0.67% of 350,000 active;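 active means mean inhibition of at least 50% after viability correction, with every replicate also passing that limit; inconclusive means mean reaches 50% but only one of two replicates passes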;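 further: firefly luciferase signal divided by Alamar Blue viability fluorescence both relative to DMSO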
miR-122 sensor = miR-122 Renilla sensor signal increase in Huh7, primary screen, miR-122 inhibitor project, cell-based, single point, plate reader; 0.3% of 340,000 active; activation (reporter increase), % at 12.5 µM; Huh7 miR-122 Renilla luciferase sensor, 48 h; neutral wells = 0, positive control = 100;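 active means mean replicate activation score at least 90 and every replicate individually at or above 90; inconclusive means only one of the two criteria met; inactive means neither criterion met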;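 further: higher luciferase means less miR-122 activity so hits act as miR-122 inhibitors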
The depositor's hits bear a star; i = inactive; u = inconclusive; x = no result shown; [ ] = dose if it differs, or a comment. Only some compounds are listed: those with a hit (about 3.1% of all), similar ones and a draw of the others.

SMILES | PAX8 reporter | INS-1E GSIS act | C2C12 statin | Env fusion inh | EWS-Fli block | miR-122 sensor
Cc1cc(N2CCN(c3cccc(C)c3C)CC2)nc(-c2ccccc2)n1 | x | x | 117* | x | x | 3
COc1ccc(S(=O)(=O)N(C)C[C@H]2Oc3ccc(NS(=O)(=O)c4cccs4)cc3C(=O)N([C@@H](C)CO)C[C@H]2C)cc1 | x | -2 | x | -97[16.7 µM] | -13 | 6[16.7 µM]
C[C@@H]1CN([C@H](C)CO)C(=O)c2cc(-c3ccccc3)cnc2O[C@@H]1CN(C)C(=O)NC1CCCC1 | 10 | 5 | 12 | -9[16.7 µM] | 2 | 15[16.7 µM]
CN1c2ccc(-c3ccc(F)cc3)cc2[C@H]2[C@H](CCN2C(=O)c2ccncc2)[C@H]1CO | -13 | -17 | -5 | x | 9 | 32[16.7 µM]
Cc1nn(C2CCS(=O)(=O)C2)c(Cl)c1/C=C/C(=O)OCC(=O)c1c[nH]c2ccccc12 (configuration not stated) | 25 | 9 | x | 36 | 16 | x
COc1ccc2c3c(n(C)c2c1)[C@H](CO)N(C(=O)C1CC1)CC31CCN(Cc2cccc(F)c2)CC1 | 70* | -7 | x | x | 18 | x
Cc1noc(C)c1NC(=O)Nc1cccc2c1O[C@H](CN(C)Cc1ccc(C(F)(F)F)cc1)[C@H](C)CN([C@@H](C)CO)C2=O | 81* | -29 | -28 | -24[16.7 µM] | -2 | -4[16.7 µM]
CCOC(=O)N(C)C[C@@H]1OCc2cn(nn2)CCCC(=O)N([C@H](C)CO)C[C@H]1C | 2 | 13 | -2 | 57* | -2 | -1[16.7 µM]
C[C@H]1CN([C@@H](C)CO)C(=O)Cc2cc(NC(=O)Nc3ccccc3)ccc2O[C@@H]1CN(C)S(=O)(=O)c1ccccc1 | -23 | -2 | 18 | -2[16.7 µM] | -13 | 7[16.7 µM]
C[C@@H]1CN([C@@H](C)CO)C(=O)Cc2cc(NC(=O)Nc3ccc(C(F)(F)F)cc3)ccc2O[C@H]1CN(C)CC1CCCCC1 | -34 | 9 | -10 | 8[16.7 µM] | 59* | -31[16.7 µM]
O=S(=O)(c1ccc(NC(=S)N2CCN(c3ccccc3F)CC2)cc1)N1CCOCC1 | 18 | -5 | x | 59* | 9 | x
CC(C)NC(=O)N(C)C[C@@H]1Oc2ncc(-c3ccccc3F)cc2C(=O)N([C@H](C)CO)C[C@H]1C | 12 | 10 | x | x | -3 | x
Cc1ccc(S(=O)(=O)NCCN=C(CN2CCCC2)NS(=O)(=O)c2ccc(C)cc2)cc1 | 2 | x | 112* | 8 | x | 62
O=C(NCc1cccnc1)c1ccc(-c2ccc(Cl)cc2)o1 | -4 | 1 | x | 8 | 11 | x
O=S(=O)(NC[C@@H]1CC[C@@H]2[C@@H](CN2Cc2cccc(-c3ccccn3)c2)O1)c1ccccc1 | x | x | x | x | -3 | x
COc1ccc(S(=O)(=O)N(C)C[C@@H]2Oc3c(NC(=O)Nc4ccc(F)cc4)cccc3C(=O)N([C@@H](C)CO)C[C@@H]2C)cc1 | x | -23 | 30 | 29[16.7 µM] | -17 | 1[16.7 µM]
CCOC(=O)C1=C(c2ccccc2)NC(=O)NC1c1ccc(O)c(Cl)c1 (configuration not stated) | 70* | -1 | 1 | -21 | 68* | 3
C[C@H](CO)N1C[C@H](C)[C@@H](CN(C)S(=O)(=O)c2ccc(Cl)cc2)OCCCC[C@H](C)Oc2ccc(NS(=O)(=O)c3ccccc3)cc2C1=O | 76* | 6 | x | x | 7 | x
CC(=O)c1c(C)[nH]c(C(=O)NC2CCCCC2)c1C | x | x | 15 | x | x | -3
COC(=O)c1cccc(OCC(O)Cn2ccnc2)c1 (configuration not stated) | x | x | 109* | x | x | 10
Cc1onc(-c2ccc(Cl)cc2)c1-c1ccnc(SCC(=O)Nc2cc(Cl)cc(Cl)c2)n1 | 36 | x | x | 75* | 14 | x
Cc1ccc(Cl)c(NC(=O)COC(=O)c2ccccc2C(=O)c2ccc(Cl)c([N+](=O)[O-])c2)c1Cl | 16 | -24 | x | -43 | x | 2
O=[N+]([O-])c1ccc(-c2cc(-c3ccc(Cl)cc3)n[nH]2)cc1 | x | 71* | x | x | x | 2
COc1cc(C(=O)NC(=S)Nc2ccc(NC(=O)c3ccco3)cc2)cc(OC)c1OC | 10 | 4 | x | 21 | x | x
COc1ccc(NC(=O)COc2ccc(Br)cc2)c(OC)c1 | -10 | -13 | 11 | -14 | -3 | -4
SMILES | PAX8 reporter | INS-1E GSIS act | C2C12 statin | Env fusion inh | EWS-Fli block | miR-122 sensor
N#Cc1cccnc1Nc1cccc(Cl)c1 | -45 | 59* | 10 | x | -14 | 1
CC(=O)Nc1sc2c(c1-c1nc3ccccc3s1)CN(C(C)C)CC2 | 26 | -52 | -217 | u | 54* | -4
C[C@@H]1CN([C@@H](C)CO)C(=O)c2cc(NC(=O)Nc3ccc(C(F)(F)F)cc3)ccc2O[C@@H](C)CCCCO[C@@H]1CN(C)C(=O)Nc1ccccc1 | -12 | -2 | x | x | -7 | x
CNC[C@@H](CC1CCCCC1)NC[C@H](CC(C)C)NCCc1cccc(C(F)(F)F)c1 | 113* | 480* | -94 | 93* | 49 | -22
CO[C@H](CN(C)C(=O)c1cnccn1)[C@H](C)CN([C@H](C)CO)S(=O)(=O)c1ccc(C)cc1 | x | -2 | 7 | x | -6 | x
COc1ccc(-c2cn(-c3ccc(Cl)cc3)c3[n+]2CCCCC3)cc1 | 40 | -2 | x | -3 | 9 | x
CC(C)(c1ccccc1)c1ccc(OCC(O)CNC2CCN(Cc3ccccc3)CC2)cc1 (configuration not stated) | 80* | 666* | -14 | 27 | 25 | x
CCN(CC)CCn1c(=N)n(CC(O)COc2ccccc2)c2ccccc21 (configuration not stated) | 12 | 51* | x | 14 | -8 | 2
CN(C)C(=O)C[C@@H]1C[C@H]2c3cc(NS(=O)(=O)c4ccc(F)cc4)ccc3O[C@H]2[C@@H](CO)O1 | -5 | -5 | 2 | -27[16.7 µM] | -4 | 0[16.7 µM]
Cc1cc(OCC(=O)NC(C)C)cc(C)c1Br | 65* | 5 | x | x | 5 | x
COc1ccc(S(=O)(=O)Nc2ccc3c(c2)C(=O)N([C@H](C)CO)C[C@H](C)[C@H](CN(C)Cc2ccc(Cl)c(Cl)c2)OCCCC[C@H](C)O3)cc1 | u | -2 | x | x | 3 | x
CCN(C1CCCCC1)S(=O)(=O)c1ccc(S(=O)(=O)NCCc2ccncc2)cc1 | x | x | -5 | 34 | x | 49
C[C@@H]1CN([C@@H](C)CO)C(=O)Cc2cc(NC(=O)CCCCCC(=O)Nc3ccccc3N)ccc2O[C@H]1CN(C)S(=O)(=O)c1ccccc1 | -14 | -3 | -23 | -5[16.7 µM] | 4 | -5[16.7 µM]
Nc1nonc1C(=O)N/N=C/c1ccc(-c2cccc([N+](=O)[O-])c2)o1 | -8 | x | 176* | -17 | x | 1
Cc1cc(S(=O)(=O)Nc2ccccc2C)ccc1F | x | 6 | x | x | x | 32
COc1cc(OC)cc(C2=Cc3ccc(OC)cc3C(CC(C)=O)N2c2ccc(-c3cncnc3)cc2)c1 (configuration not stated) | 43 | -10 | x | -24 | 11 | x
